# Measured values as given in PubChem BioAssay (NCI).
# “And” between values parts separate entries of the source, which are not always exact repeats. Equal entries are not always repeated. This is part of a sample that, as a whole, favours compounds with a hit. Of some 79,000 tested, about 15% had one in any assay. Values without a mark were called inactive. The source made the active and inactive calls. Rule as the data show it: active = growth inhibition above about 70%; inactive = the rest.
# Columns and labels:
# [1] = NCI Yeast Anticancer Drug Screen. Data for the rad52 strain (AID 147);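 also: 0% = growth of vehicle-treated control cultures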; settings: S. cerevisiae rad52 mutant growth inhibition, hits give high values
# How it was run: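 Compounds are applied to a genetically defined yeast strain lacking normal DNA damage repair, and inhibition of growth is expressed relative to cultures given vehicle only.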
# [2] = NCI Yeast Anticancer Drug Screen. Data for the wt1 strain (AID 149);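 also: 0% = growth of vehicle-treated wt1 cultures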; settings: S. cerevisiae wt1 strain (SPY 50644) growth inhibition, hits give high values
# How it was run: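 Yeast wt1 strain exposed to compounds; growth inhibition measured relative to vehicle-treated controls.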
# [3] = NCI Yeast Anticancer Drug Screen. Data for the rad50EPP+ strain (AID 151);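 also: 0% = growth of vehicle-treated control cultures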; settings: S. cerevisiae rad50 mutant strain, hits give high values
# How it was run: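 Compounds were applied to the rad50EPP+ yeast strain, which bears a defined DNA repair alteration, and growth inhibition was determined relative to vehicle-treated cultures.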
# [4] = NCI Yeast Anticancer Drug Screen. Data for the mgt1 strain (AID 153); settings: S. cerevisiae mgt1 mutant growth inhibition, hits give high values
# How it was run: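 Strain: mgt1 yeast, one of a set carrying defined DNA damage repair or cell cycle control alterations. Compound-treated growth compared with vehicle.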
# [5] = NCI Yeast Anticancer Drug Screen. Data for the mec2-1 strain (AID 157); settings: S. cerevisiae mec2-1 strain, hits give high values
# How it was run: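 Strain: mec2-1 (DNA repair/cell cycle alteration). Compound exposure, then growth measured; inhibition expressed relative to vehicle.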
# [6] = NCI Yeast Anticancer Drug Screen. Data for the rad14 strain (AID 159);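 also: 0% = growth of vehicle-treated control cultures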; settings: S. cerevisiae rad14 strain growth inhibition, hits give high values
# How it was run: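 Yeast cells carrying a defined DNA-repair defect were exposed to compounds, and growth inhibition was calculated relative to vehicle-treated control cultures.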
# [7] = NCI Yeast Anticancer Drug Screen. Data for the sgs1 mgt1 strain (AID 161);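 also: 0% = growth of cultures given vehicle only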; settings: S. cerevisiae sgs1 mgt1 strain, hits give high values
# How it was run: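 Mutant yeast exposed to compound; growth scored against vehicle-only wells.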
# [8] = NCI Yeast Anticancer Drug Screen. Data for the CLN2oe strain (AID 163);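 also: 0% = growth of vehicle-only control cultures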; settings: S. cerevisiae CLN2oe strain, hits give high values
# How it was run: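 Growth of a genetically modified yeast strain is measured after compound exposure and compared with cultures given vehicle alone.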
# [9] = NCI Yeast Anticancer Drug Screen. Data for the cln2 rad14 strain (AID 165);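 also: 0% = growth equal to vehicle treated cultures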; settings: S. cerevisiae cln2 rad14 strain, hits give high values
# How it was run: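 Compounds are applied to the cln2 rad14 yeast strain, and growth is then compared with that of vehicle-treated cultures to give inhibition.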
# [10] = NCI Yeast Anticancer Drug Screen. Data for the bub3 strain (AID 167); settings: S. cerevisiae bub3 mutant strain, hits give high values
# How it was run: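 Compounds were applied to a genetically altered yeast strain carrying a cell-cycle control defect. Growth inhibition was scored against vehicle-treated controls.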
# [11] = NCI Yeast Anticancer Drug Screen. Data for the wt2 strain (AID 169);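 also: 0% = growth of vehicle-treated yeast cultures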; settings: S. cerevisiae wt2 strain growth inhibition, hits give high values
# How it was run: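 This strain belongs to a panel of yeast strains with defined genetic alterations in DNA damage repair or cell cycle control. Compounds are applied, and growth inhibition is measured against vehicle-treated cultures.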
# [12] = NCI Yeast Anticancer Drug Screen. Data for the mlh1 strain (AID 171);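 also: 0% = growth of vehicle-treated control cultures of the same strain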; settings: S. cerevisiae mlh1 strain growth inhibition, hits give high values
# How it was run: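 Growth of the mutant yeast strain after compound exposure, expressed as inhibition relative to vehicle-only controls.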
# [13] = NCI Yeast Anticancer Drug Screen. Data for the sgs1 strain (AID 173);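 also: 0% = growth of vehicle-only control cultures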; settings: S. cerevisiae sgs1 mutant, hits give high values
# How it was run: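 Growth of a yeast strain bearing a defined genetic alteration is measured after compound treatment. Inhibition is expressed relative to vehicle-only controls.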
# [14] = NCI Yeast Anticancer Drug Screen. Data for the mlh1 rad18 strain (AID 175); settings: S. cerevisiae mlh1 rad18 strain growth inhibition, hits give high values
# How it was run: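 Read-out is yeast growth inhibition, calculated against vehicle-only controls. The compound was applied to a strain engineered with DNA damage repair alterations.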
# [15] = NCI Yeast Anticancer Drug Screen. Data for the rad18 strain (AID 177); settings: S. cerevisiae rad18 mutant growth inhibition, hits give high values
# How it was run: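 Growth of the mutant yeast strain after compound exposure, normalised to vehicle-only cultures.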
# [16] = NCI Yeast Anticancer Drug Screen. Data for the rad50 strain (AID 155);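 also: 0% = growth of vehicle-only cultures of the same strain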; settings: S. cerevisiae rad50 strain growth inhibition, hits give high values
# How it was run: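 Yeast carrying a defined DNA repair defect were exposed to test compounds, and growth was compared with vehicle-treated controls to give percent inhibition.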
# [17] = at 5.0 µM (retest, dose inferred, filed as 0.5)
# [18] = at 50.0 µM (retest, dose inferred, filed as 5.0)
smiles,measurement,setting,value
c1ccc(-c2cnc3ccccc3c2)cc1,growth inhibition,[1]; at 1.2 µM,0%
same,growth inhibition,[1]; at 3.7 µM,3%
same,growth inhibition,[1]; at 11.0 µM,0%
same,growth inhibition,[1]; at 33.0 µM,28%
same,growth inhibition,[1]; at 100.0 µM,99% (active)
same,growth inhibition,[2]; at 1.2 µM,-7%
same,growth inhibition,[2]; at 3.7 µM,-8%
same,growth inhibition,[2]; at 11.0 µM,-12%
same,growth inhibition,[2]; at 33.0 µM,-12%
same,growth inhibition,[2]; at 100.0 µM,98% (active)
same,growth inhibition,[3]; at 1.2 µM,7%
same,growth inhibition,[3]; at 3.7 µM,14%
same,growth inhibition,[3]; at 11.0 µM,37%
same,growth inhibition,[3]; at 33.0 µM,70% (active)
same,growth inhibition,[3]; at 100.0 µM,98% (active)
same,growth inhibition,[4]; at 1.2 µM,-5%
same,growth inhibition,[4]; at 3.7 µM,-7%
same,growth inhibition,[4]; at 11.0 µM,-6%
same,growth inhibition,[4]; at 33.0 µM,-6%
same,growth inhibition,[4]; at 100.0 µM,96% (active)
same,growth inhibition,[5]; at 1.2 µM,3%
same,growth inhibition,[5]; at 3.7 µM,-3%
same,growth inhibition,[5]; [17],-52%
same,growth inhibition,[5]; at 11.0 µM,-12%
same,growth inhibition,[5]; at 33.0 µM,-3%
same,growth inhibition,[5]; [18],31% and 18%
same,growth inhibition,[5]; at 50.0 µM,56.7% and 56.4%
same,growth inhibition,[5]; at 100.0 µM,99% (active)
same,growth inhibition,[6]; at 1.2 µM,-2%
same,growth inhibition,[6]; at 3.7 µM,0%
same,growth inhibition,[6]; at 11.0 µM,-1%
same,growth inhibition,[6]; at 33.0 µM,18%
same,growth inhibition,[6]; at 100.0 µM,99% (active)
same,growth inhibition,[7]; [17],-68% and -66%
same,growth inhibition,[7]; [18],36% and 47%
same,growth inhibition,[7]; at 50.0 µM,62% and 49.7%
same,growth inhibition,[8]; at 1.2 µM,-6%
same,growth inhibition,[8]; at 3.7 µM,-7%
same,growth inhibition,[8]; at 11.0 µM,-1%
same,growth inhibition,[8]; at 33.0 µM,6%
same,growth inhibition,[8]; at 100.0 µM,97% (active)
same,growth inhibition,[9]; [17],-68% and -62%
same,growth inhibition,[9]; [18],-49% and -39%
same,growth inhibition,[9]; at 50.0 µM,-14.5% and -17.3%
same,growth inhibition,[10]; at 1.2 µM,-6%
same,growth inhibition,[10]; at 3.7 µM,0%
same,growth inhibition,[10]; [17],-51% and -54%
same,growth inhibition,[10]; at 11.0 µM,10%
same,growth inhibition,[10]; at 33.0 µM,30%
same,growth inhibition,[10]; [18],18% and 54%
same,growth inhibition,[10]; at 50.0 µM,46.5% and 63.5%
same,growth inhibition,[10]; at 100.0 µM,99% (active)
same,growth inhibition,[11]; at 1.2 µM,-4%
same,growth inhibition,[11]; at 3.7 µM,-3%
same,growth inhibition,[11]; at 11.0 µM,-5%
same,growth inhibition,[11]; at 33.0 µM,-6%
same,growth inhibition,[11]; at 100.0 µM,98% (active)
same,growth inhibition,[12]; at 1.2 µM,2%
same,growth inhibition,[12]; at 3.7 µM,-9%
same,growth inhibition,[12]; at 11.0 µM,-7%
same,growth inhibition,[12]; at 33.0 µM,-9%
same,growth inhibition,[12]; at 100.0 µM,99% (active)
same,growth inhibition,[13]; at 1.2 µM,-3%
same,growth inhibition,[13]; at 3.7 µM,-5%
same,growth inhibition,[13]; at 11.0 µM,-11%
same,growth inhibition,[13]; at 33.0 µM,12%
same,growth inhibition,[13]; at 100.0 µM,99% (active)
same,growth inhibition,[14]; [17],-127% and -135%
same,growth inhibition,[14]; [18],-30% and -44%
same,growth inhibition,[14]; at 50.0 µM,55.5% and 45%
same,growth inhibition,[15]; at 1.2 µM,-2%
same,growth inhibition,[15]; at 3.7 µM,-3%
same,growth inhibition,[15]; at 11.0 µM,0%
same,growth inhibition,[15]; at 33.0 µM,6%
same,growth inhibition,[15]; at 100.0 µM,99% (active)
Nc1n[n+]([O-])c2ccc(Cl)cc2[n+]1[O-],growth inhibition,[1]; at 1.2 µM,49%
same,growth inhibition,[1]; at 3.7 µM,80% (active)
same,growth inhibition,[1]; at 11.0 µM,91% (active)
same,growth inhibition,[1]; at 33.0 µM,94% (active)
same,growth inhibition,[1]; at 100.0 µM,96% (active)
same,growth inhibition,[2]; at 1.2 µM,8%
same,growth inhibition,[2]; at 3.7 µM,13%
same,growth inhibition,[2]; at 11.0 µM,31%
same,growth inhibition,[2]; at 33.0 µM,62%
same,growth inhibition,[2]; at 100.0 µM,84% (active)
same,growth inhibition,[3]; at 1.2 µM,53%
same,growth inhibition,[3]; at 3.7 µM,77% (active)
same,growth inhibition,[3]; at 11.0 µM,88% (active)
same,growth inhibition,[3]; at 33.0 µM,91% (active)
same,growth inhibition,[3]; at 100.0 µM,94% (active)
same,growth inhibition,[4]; at 1.2 µM,1%
same,growth inhibition,[4]; at 3.7 µM,27%
same,growth inhibition,[4]; at 11.0 µM,36%
same,growth inhibition,[4]; at 33.0 µM,80% (active)
same,growth inhibition,[4]; at 100.0 µM,95% (active)
same,growth inhibition,[16]; at 1.2 µM,60%
same,growth inhibition,[16]; at 3.7 µM,79% (active)
same,growth inhibition,[16]; [17],65%
same,growth inhibition,[16]; at 11.0 µM,88% (active)
same,growth inhibition,[16]; at 33.0 µM,92% (active)
same,growth inhibition,[16]; [18],95% (active)
same,growth inhibition,[16]; at 50.0 µM,96.8% (active)
same,growth inhibition,[16]; at 100.0 µM,94% (active)
same,growth inhibition,[5]; at 1.2 µM,9%
same,growth inhibition,[5]; at 3.7 µM,22%
same,growth inhibition,[5]; [17],15%
same,growth inhibition,[5]; at 11.0 µM,57%
same,growth inhibition,[5]; at 33.0 µM,83% (active)
same,growth inhibition,[5]; [18],91% (active)
same,growth inhibition,[5]; at 50.0 µM,78% (active)
same,growth inhibition,[5]; at 100.0 µM,93% (active)
same,growth inhibition,[7]; [17],48%
same,growth inhibition,[7]; [18],91% (active)
same,growth inhibition,[7]; at 50.0 µM,93.2% (active)
same,growth inhibition,[8]; at 1.2 µM,6%
same,growth inhibition,[8]; at 3.7 µM,32%
same,growth inhibition,[8]; at 11.0 µM,55%
same,growth inhibition,[8]; at 33.0 µM,84% (active)
same,growth inhibition,[8]; at 100.0 µM,95% (active)
same,growth inhibition,[9]; [17],19%
same,growth inhibition,[9]; [18],93% (active)
same,growth inhibition,[9]; at 50.0 µM,76.7% (active)
same,growth inhibition,[10]; at 1.2 µM,0%
same,growth inhibition,[10]; at 3.7 µM,15%
same,growth inhibition,[10]; [17],24%
same,growth inhibition,[10]; at 11.0 µM,44%
same,growth inhibition,[10]; at 33.0 µM,81% (active)
same,growth inhibition,[10]; [18],93% (active)
same,growth inhibition,[10]; at 50.0 µM,82.8% (active)
same,growth inhibition,[10]; at 100.0 µM,90% (active)
same,growth inhibition,[11]; at 1.2 µM,8%
same,growth inhibition,[11]; at 3.7 µM,30%
same,growth inhibition,[11]; at 11.0 µM,57%
same,growth inhibition,[11]; at 33.0 µM,85% (active)
same,growth inhibition,[11]; at 100.0 µM,95% (active)
same,growth inhibition,[12]; at 1.2 µM,15%
same,growth inhibition,[12]; at 3.7 µM,38%
same,growth inhibition,[12]; at 11.0 µM,70% (active)
same,growth inhibition,[12]; at 33.0 µM,93% (active)
same,growth inhibition,[12]; at 100.0 µM,96% (active)
same,growth inhibition,[13]; at 1.2 µM,18%
same,growth inhibition,[13]; at 3.7 µM,55%
same,growth inhibition,[13]; at 11.0 µM,78% (active)
same,growth inhibition,[13]; at 33.0 µM,91% (active)
same,growth inhibition,[13]; at 100.0 µM,95% (active)
same,growth inhibition,[14]; [17],50%
same,growth inhibition,[14]; [18],97% (active)
same,growth inhibition,[14]; at 50.0 µM,94.7% (active)
same,growth inhibition,[15]; at 1.2 µM,66%
same,growth inhibition,[15]; at 3.7 µM,87% (active)
same,growth inhibition,[15]; at 11.0 µM,93% (active)
same,growth inhibition,[15]; at 33.0 µM,95% (active)
same,growth inhibition,[15]; at 100.0 µM,95% (active)
